The record followed here is article PMC11006913.

The target in this assay is PROP1 (Homo sapiens, UniProt O75360 56-141). Put plainly: PBM; 200 nM protein, PBS. To be noted: dsDNA, one strand shown.
Chain of PROP1 (O75360 56-141): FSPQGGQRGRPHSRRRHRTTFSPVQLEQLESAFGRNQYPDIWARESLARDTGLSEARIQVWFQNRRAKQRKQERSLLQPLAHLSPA
Consider AATATGAA, for which the binding signal is 8.47 upbm affinity estimate (log intensity, higher = more binding, comparable within an allelic series). For AGGCCAGG the value was 6.77 upbm affinity estimate (log intensity, higher = more binding, comparable within an allelic series); for GGCATGAC, 6.69 upbm affinity estimate (log intensity, higher = more binding, comparable within an allelic series). For AAAAATTT the value was 8.27 upbm affinity estimate (log intensity, higher = more binding, comparable within an allelic series); for AATCTATA, 8.79 upbm affinity estimate (log intensity, higher = more binding, comparable within an allelic series); for CCCGGGAA, 6.78 upbm affinity estimate (log intensity, higher = more binding, comparable within an allelic series). The figure for GCGGACGC is 6.53 upbm affinity estimate (log intensity, higher = more binding, comparable within an allelic series); for GGGTCGGA it is 6.69 upbm affinity estimate (log intensity, higher = more binding, comparable within an allelic series); for CCGACCGG it is 6.54 upbm affinity estimate (log intensity, higher = more binding, comparable within an allelic series).

For AGGCTCCG, the binding signal is 6.78 upbm affinity estimate (log intensity, higher = more binding, comparable within an allelic series).

For the sequence AGAGCCGG, the binding signal was 6.81 upbm affinity estimate (log intensity, higher = more binding, comparable within an allelic series). For CGCGTCCC the value was 6.69 upbm affinity estimate (log intensity, higher = more binding, comparable within an allelic series); for GCTAGACC, 6.61 upbm affinity estimate (log intensity, higher = more binding, comparable within an allelic series).

On to GCCATGGC, for which the binding signal was 6.94 upbm affinity estimate (log intensity, higher = more binding, comparable within an allelic series). The figure for AGTCTGCG is 6.67 upbm affinity estimate (log intensity, higher = more binding, comparable within an allelic series); for AGTAAATA it is 8.94 upbm affinity estimate (log intensity, higher = more binding, comparable within an allelic series); for GCAAATAA it is 9 upbm affinity estimate (log intensity, higher = more binding, comparable within an allelic series). In the case of GGCCACCA, the binding signal is 6.96 upbm affinity estimate (log intensity, higher = more binding, comparable within an allelic series). CGATGCCC: the binding signal is 6.76 upbm affinity estimate (log intensity, higher = more binding, comparable within an allelic series). For GACAGGGC the value was 6.65 upbm affinity estimate (log intensity, higher = more binding, comparable within an allelic series). For GCCTGCGA the value was 6.74 upbm affinity estimate (log intensity, higher = more binding, comparable within an allelic series); for AGCTCCCG, 6.72 upbm affinity estimate (log intensity, higher = more binding, comparable within an allelic series). Regarding AATTCAAC, the binding signal is 8.25 upbm affinity estimate (log intensity, higher = more binding, comparable within an allelic series). The figure for ATGCCAGC is 6.71 upbm affinity estimate (log intensity, higher = more binding, comparable within an allelic series); for CCAGGGTC it is 6.75 upbm affinity estimate (log intensity, higher = more binding, comparable within an allelic series); for GCTCGGAC it is 6.55 upbm affinity estimate (log intensity, higher = more binding, comparable within an allelic series). For CCTGTTAG the value was 8.32 upbm affinity estimate (log intensity, higher = more binding, comparable within an allelic series). Take AGCCTGGC: the binding signal is 6.55 upbm affinity estimate (log intensity, higher = more binding, comparable within an allelic series).

GTCAGGAC: the binding signal is 6.88 upbm affinity estimate (log intensity, higher = more binding, comparable within an allelic series).

With CGCGGTCC, the binding signal is 6.77 upbm affinity estimate (log intensity, higher = more binding, comparable within an allelic series). For AGGACACC the value was 6.84 upbm affinity estimate (log intensity, higher = more binding, comparable within an allelic series); for ATTATGGG, 9.26 upbm affinity estimate (log intensity, higher = more binding, comparable within an allelic series). For ACCGAGAG the value was 6.71 upbm affinity estimate (log intensity, higher = more binding, comparable within an allelic series); for AAGGGAGT, 6.58 upbm affinity estimate (log intensity, higher = more binding, comparable within an allelic series); for CCCGCGCA, 6.78 upbm affinity estimate (log intensity, higher = more binding, comparable within an allelic series). For GGTGCACC the value was 6.54 upbm affinity estimate (log intensity, higher = more binding, comparable within an allelic series).

On to GACATTAC, for which the binding signal was 8.23 upbm affinity estimate (log intensity, higher = more binding, comparable within an allelic series). For CGCGAACC the value was 6.6 upbm affinity estimate (log intensity, higher = more binding, comparable within an allelic series). For GGAGCAGA the value was 6.75 upbm affinity estimate (log intensity, higher = more binding, comparable within an allelic series); for AGGGCCGC, 6.72 upbm affinity estimate (log intensity, higher = more binding, comparable within an allelic series).
